# UBC13 inh = blocks human UBC13 polyubiquitin chain formation | TR-FRET | inhibition, % at 20 µM | 0.47% of 330,000 active | AID 485273; in the data active = inhibition above about 45%, passing the limit was not always enough; inconclusive = no clear call, values can overlap the other calls
# Target sequence (P61088 whole entry, looked up): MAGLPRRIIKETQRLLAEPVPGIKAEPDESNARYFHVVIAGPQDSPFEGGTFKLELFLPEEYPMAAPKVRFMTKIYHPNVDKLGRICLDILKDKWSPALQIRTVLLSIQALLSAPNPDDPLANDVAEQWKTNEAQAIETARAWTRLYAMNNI
# NALP1 yeast inh = NALP1 inhibition | S. cerevisiae NALP1/ASC/caspase-1 growth, X-gal OD620, 72 h | inhibition, % at 10 µM | 0.61% of 280,000 active | AID 2071; in the data active = inhibition mostly above about 24%, no sharp cut-off; inactive = mostly below about 32%
# Yeast superoxide = yeast age-related superoxide inhibition as caloric restriction mimetic; S. cerevisiae aged cells, superoxide DHE fluorescence; stronger effect = lower value; superoxide response (% of plate mean), % at 10 µM; 0.18% of 330,000 active; AID 2690;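 active = superoxide response under a set limit, about three screen SD below normal, cut at about 65% in these data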;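 also: yeast aged for seven days with compound at 30 °C before DHE staining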
# NR3A LBD binder = modulates the human NR3A ligand-binding domain | NR3A LBD differential scanning fluorimetry, Tm shift; 0% = protein alone, 100% = glycine-bound protein | 2.5% of 340,000 active | Tm shift relative to glycine control, % at 25 µM;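 active = melting temperature shift of at least 10% of the positive control shift, at one fixed dose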
# dFosB act = activators of mouse delta FosB homodimer; purified delta FosB, TAMRA-CDK5 oligo fluorescence polarization; percent of positive-control signal above neutral wells; 0.99% of 340,000 active; AID 493131; activation, % at 25 µM;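 active = mean activation above about 17%, with every replicate also reaching it, limit read from the data, passing the limit was not always enough; inconclusive = only one of the two conditions met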
# Target sequence (P13346 whole entry, looked up): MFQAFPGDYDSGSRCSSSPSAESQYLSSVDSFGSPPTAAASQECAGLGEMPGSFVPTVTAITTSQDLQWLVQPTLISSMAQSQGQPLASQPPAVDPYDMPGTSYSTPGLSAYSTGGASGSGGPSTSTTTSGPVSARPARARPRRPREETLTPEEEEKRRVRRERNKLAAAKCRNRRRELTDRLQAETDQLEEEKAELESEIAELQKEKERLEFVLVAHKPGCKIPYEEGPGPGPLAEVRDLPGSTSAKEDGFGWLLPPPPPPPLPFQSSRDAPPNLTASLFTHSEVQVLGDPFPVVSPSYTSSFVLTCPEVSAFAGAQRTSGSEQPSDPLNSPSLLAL
# Numbers stand for hits; 0 = inactive; ? = inconclusive; - = not tested or not shown. The list is not random: actives were taken first. Their share in the collection is about 4.3%.
SMILES,UBC13 inh,NALP1 yeast inh,Yeast superoxide,NR3A LBD binder,dFosB act
CCOc1ccc(NC(=O)CSc2nc3ccccc3nc2N2CC(C)OC(C)C2)cc1 (stereo not given),0,0,0,0,0
CS(=O)(=O)C1=NSC2=NC(=O)/C(=C\c3cccn3-c3ccc(Cl)cc3)C(=N)N21,-,0,0,18.6,0
Cc1[nH]c2ccccc2c1C(=O)C(=O)N1CCOCC1,0,0,0,0,0
N#Cc1nc(-c2ccc(OCc3ccc(Cl)cc3)cc2)oc1NCCCn1ccnc1,0,0,0,16.6,0
O=c1c2ccccc2c(=O)n(-c2ccccc2)n1-c1ccccc1,-,-,-,0,0
CC(=O)Nc1ccc(NC(=O)C(NS(=O)(=O)c2cccc3nsnc23)C(C)C)cc1 (stereo not given),0,0,0,10.5,0
Cc1ccc(NC(=O)CSc2nnc(CNC(=O)c3cccs3)o2)c(C)c1,0,0,0,0,0
COc1ccc(NC(=O)COC(=O)CC2Sc3ccccc3NC2=O)cc1 (stereo not given),0,-,-,0,0
N#Cc1cc(-c2ccc(Cl)cc2)cnc1Sc1ccc(F)cc1,0,0,0,13,0
CCOC(=O)N1CCN(C(=O)c2cc3c(s2)-c2ccccc2OC3)CC1,0,0,0,0,0
O=C(NCc1ccncc1)c1ccc(Cl)c(S(=O)(=O)N2CCOCC2)c1,0,0,0,321,0
CCN1CCCC1CN(Cc1cc2ccc(C)cc2[nH]c1=O)C(=S)Nc1ccccc1OC (stereo not given),0,0,0,0,0
Cc1ccc(-c2nnc(SCC(=O)NCCN3C(=O)CSC3=O)n2C)cc1,0,-,0,0,0
COc1cc(OC)cc(C(=O)N[C@H](C(=O)OCc2cc(=O)oc3cc(C)ccc23)C(C)C)c1,0,0,0,0,0
O=C(Nc1nc2ccsc2c(=O)s1)C1CCC1,0,-,0,0,0
CCn1c2ccc(F)cc2c2nc3ccccc3nc21,0,0,0,0,0
Cc1ccc2nc(NC(=O)c3ccc(NS(=O)(=O)c4cccs4)cc3)sc2c1,0,0,0,33,?
N#Cc1ccc(Cl)cc1NC(=O)COC(=O)c1cccc(S(=O)(=O)N2CCOCC2)c1,0,-,0,0,0
CC(=O)Nc1ccc(S(=O)(=O)N2CCN(C(=O)c3ncoc3-c3ccccc3)CC2)cc1,0,0,-,0,0
CCC(=O)Nc1cc(Cl)ccc1C(=O)O,0,0,0,0,0
Cc1cc(C)n2nc(C(=O)N/N=C/c3cccc(Cl)c3)nc2n1,0,0,0,12,0
CN1/C(=C\C=C(C#N)C#N)C(C)(C)c2ccccc21,0,0,0,0,113.0
O=C(CN1CCCC1)NC12CC3CC(CC(C3)C1)C2,0,0,0,10,0
CCCCCCCCCCCC(=O)NC(C(=O)O)C(O)c1ccccc1 (stereo not given),0,27,0,0,0
Cc1cccc(N=C2NN=C(c3c(C)[nH]c4ccccc34)CS2)c1,0,0,0,19,0
SMILES,UBC13 inh,NALP1 yeast inh,Yeast superoxide,NR3A LBD binder,dFosB act
O=S1(=O)CCC(NC(=S)NCCNC(=S)NC2CCS(=O)(=O)C2)C1 (stereo not given),0,0,0,21,0
O=C(CSc1nc2nn(-c3ccccc3)c(=O)c-2c2n1CCCCC2)NCCCc1ccccc1,0,0,0,0,0
COc1ccc(OC)c(NC(=O)c2cc(-c3cc(C)cc(C)c3O)n[nH]2)c1,0,0,0,20.0,0
COCCn1c(C)cc(C(=O)CSc2nc3ccccc3c(=O)n2Cc2ccco2)c1C,0,0,0,12,0
Cc1ccc(C(=O)OCC(=O)NCc2ccco2)cc1,0,41,0,10,0
N#CC(C(=O)Nc1ccccc1)=C1CCCCC1,0,0,0,0,0
CCCNS(=O)(=O)c1ccc(OCC(=O)OC)cc1,0,0,0,0,0
CN(C)CCNC(=O)c1cccc2nc3c(ccc4ccccc43)nc12,-,-,-,0,73
CC(=O)Nc1ccc(Br)c2ccccc12,0,0,0,0,0
Cc1cc(C)c2nc(N(CCCN(C)C)C(=O)c3ccc4c(c3)OCCO4)sc2c1,0,-,0,0,31
CCN(CC)S(=O)(=O)c1ccc(NC(=O)c2cc(-c3ccccc3)nc3ccccc23)cc1,0,0,0,0,0
CC(C)c1ccc(N=C2NN=C(c3cccs3)CS2)cc1,0,38,0,0,0
CCN(CC)CC(=O)N1CCCC(N2CCN(c3cccc(C(F)(F)F)c3)CC2)C1 (stereo not given),0,0,0,0,0
COc1ccc(C(=O)Nc2ccccc2C(=O)N/N=C/c2cccc3ccccc23)cc1,0,0,0,13.6,0
Cc1ccc(S(=O)(=O)N2CCN(C(=O)COC(=O)COc3ccccc3)CC2)cc1,0,29,0,0,0
COc1ccc(-n2cc(CN(C)C(C)c3ccncn3)c(-c3cccc(F)c3)n2)cc1 (stereo not given),0,0,0,0,0
COc1ccc(C(=O)N/N=C/c2ccc(SC)cc2)cc1,0,0,0,10,0
COc1ccc(CCN=C(N)NS(=O)(=O)c2ccc(C)c(C)c2)cc1OC,0,0,0,0,0
C[C@H](NC(=O)OCc1ccccc1)C(=O)NNC(=O)[C@H](C)NC(=O)OCc1ccccc1,0,-,0,0,0
CCOC(=O)c1sc(NC(=O)Nc2ccccc2Cl)cc1C,0,0,0,28.0,0
Cc1cccc(C(=O)O/N=C(\N)c2ccc(Cl)cc2)c1,0,0,0,10.5,0
CCS(=O)(=O)N1CCN=C1SCc1ccc(F)cc1,0,0,0,0,0
COCCn1c(=NC(=O)c2sc3ccccc3c2Cl)sc2cc(S(N)(=O)=O)ccc21,0,0,0,23,0
O=C(Nc1cc([N+](=O)[O-])c2[nH]c(=O)c3ccccc3c2c1)C(F)(F)F,-,-,-,44,0
O=C(N/N=C/c1c[nH]c2ccccc12)c1cc(-c2ccccc2)n[nH]1,0,0,0,31,0
SMILES,UBC13 inh,NALP1 yeast inh,Yeast superoxide,NR3A LBD binder,dFosB act
COc1ccc(-c2ccc([C@H]3[C@H]4C=CC[C@@H](C)[C@@H]4C(=O)N3Cc3ccccc3)c(F)c2)cc1OC,0,0,0,0,0
O=C(c1ccc(S(=O)(=O)Cc2ccccc2F)c([N+](=O)[O-])c1)N1CCCCCC1,0,0,0,0,0
O=C(CCC(NC(=O)OCc1ccccc1)C(=O)OCc1ccccc1)NCC(=O)OCc1ccccc1 (stereo not given),0,0,0,12,0
C[C@H]1CN([C@@H](C)CO)C(=O)c2cccc(NC(=O)Nc3ccc(C(F)(F)F)cc3)c2O[C@@H]1CN(C)C(=O)Nc1ccc(F)cc1,0,-,0,21,0
COCCNc1nc(-c2ccc(OC)cc2)c(-c2ccc(OC)cc2)s1,0,35,0,0,0
CC1(NC(=O)Cc2c(Cl)cccc2Cl)CCS(=O)(=O)C1 (stereo not given),0,-,0,0,0
CN=C(Nc1cc(Cl)ccc1Cl)SC1CC(=O)N(c2ccc(C(=O)OC)cc2)C1=O (stereo not given),0,-,0,13.6,0
O=C(N/N=C\c1cc2c(cc1Cl)OCO2)c1cccs1,0,0,0,0,0

# High-throughput results deposited in PubChem BioAssay by several laboratories.
